The values that follow come from publication PMC12751014, “Non-Catalytic Inhibitors of the p38/MK2 Interface: Repurposing Approved Drugs to Target Neuroinflammation in Alzheimer’s Disease” (Journal of Medicinal Chemistry, 2025).

About 50 (3%) of roughly 1,900 compounds showed an effect of 50% or more. What follows is part of a selection rich in strong results, with near analogues and random picks from the rest. *1 amine or outer side, *2 acyl side, *3 side chain or, on linkers, in order; H or OH if unused. Where a SMILES comes first, the peptide text is derived from it. Bridges are numbered along the chain shown (N, C = ends). [ ]: non-standard residue; d: D form. The star is where a group is joined. ξ: configuration not given here. pTerphenylCO(4''-OnC5H11) = CCCCCOc1ccc(-c2ccc(-c3ccc(C(=O)*)cc3)cc2)cc1; ξOrn(4,5-diOH) = O=C(C(CC(O)C(O)N[*:3])N[*:1])[*:2]; ξhTyr(βξ-OH,γξ-OH) = NC(C(=O)O)C(O)C(O)c1ccc(O)cc1; ξPro(3ξ-OH,4ξ-Me) = CC1CNC(C(=O)O)C1O; Hyp = O=C(O)[CH]1C[CH](O)CN1

In this test the target is p38/MK2 protein–protein interaction (VF-p38α / GST-MK2) (Homo sapiens, UniProt Q16539). The test is described as follows: primary screen, percent of control activity; higher = less effect of the substance. Also on record: species or system HEK293T cell lysate transfected with VF-p38α and GST-MK2; unclear (methods say 'quintuplet replicates'). As for the experimental part: The TR-FRET assay was conducted in a 1536-well plate (Corning, catalog no. 3724) with HEK293T cell lysate transfected with VF-p38α and GST-MK2. Cell-lysate concentration was optimized with a titration experiment. Anti-Flag-Tb and anti-GST-d2 antibodies (Revvity, catalog no. 61FGBTLB) were used to couple p38α and MK2, respectively. A multiple-drop Combi dispenser (Thermo Scientific) combined reaction mixtures in quintuplet replicates. The TR-FRET signals were measured using a BMG Labtech PHERAstar FSX plate reader and normalized to the percent of DMSO control.
Chain of p38/MK2 protein–protein interaction (VF-p38α / GST-MK2) (Q16539 2-360 limits assumed): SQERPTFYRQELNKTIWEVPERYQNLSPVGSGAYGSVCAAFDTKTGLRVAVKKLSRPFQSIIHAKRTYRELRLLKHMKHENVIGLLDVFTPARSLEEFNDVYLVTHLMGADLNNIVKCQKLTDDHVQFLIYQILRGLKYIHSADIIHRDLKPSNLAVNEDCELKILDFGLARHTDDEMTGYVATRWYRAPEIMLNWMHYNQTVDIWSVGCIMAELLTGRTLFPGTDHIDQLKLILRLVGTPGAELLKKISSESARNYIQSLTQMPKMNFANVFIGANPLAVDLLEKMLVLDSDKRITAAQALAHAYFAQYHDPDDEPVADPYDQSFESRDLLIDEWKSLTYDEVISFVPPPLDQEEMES
As for `CS(=O)(=O)N1CCc2c(-c3cnc(N)nc3)nc(N3CCOCC3)nc21`, the Pct of control is 81.8%. Then `CC1C=CC=CCCC=CC=CC=CC=CC(OC2OC(C)C(O)C(N)C2O)CC2OC(O)(CC(O)C(O)CCC(O)CC(O)CC(O)CC(=O)OC(C)C(C)C1O)CC(O)C2C(=O)O` (centres unmarked), with 94.3%; and `CCCCCCCCc1ccc(CCC(N)(CO)CO)cc1.Cl`, with 203%. The figure for `Cc1cc(-c2ncc(CC(=O)Nc3ccc(-c4cnccn4)cn3)cc2C)ccn1` is 98%. In turn, `NC(N)=NS(=O)(=O)c1ccc(N)cc1` showed a Pct of control of 105%. As to `Oc1c(Br)cc(Br)c2cccnc12`, the Pct of control is 104%.

`C=C1c2cccc(O)c2C(O)=C2C(=O)C3(O)C(O)=C(C(N)=O)C(=O)C(N(C)C)C3C(O)C12.Cl` (centres unmarked): the Pct of control was 52.5%. In turn, `CN1CCC(OC(c2ccccc2)c2ccccc2)CC1.Cl` registered a Pct of control of 89.1%. Take `Clc1ccc(CCC(Cn2ccnc2)Sc2c(Cl)cccc2Cl)cc1.O=[N+]([O-])O` (centres unmarked): the Pct of control amounted to 90.3%. In turn, `O=C(C=Cc1ccc2ccccc2n1)c1ccncc1` came in with a Pct of control of 39.1%. The figure for `CO/N=C(\C(=O)N[C@@H]1C(=O)N2C(C(=O)O)=C(CSC(=O)c3ccco3)CS[C@H]12)c1csc(N)n1.Cl` is 115%. Then `CCNCC.O=C(O)Cc1ccccc1Nc1c(Cl)cccc1Cl`, with 95.1%; and `CC12CCC3c4ccc(O)cc4CCC3C1CCC2=O` (centres unmarked), with 88.5%; and `CS(=O)(=O)c1ccc(C2=C(c3ccccc3)C(=O)OC2)cc1`, with 26.5%. The compound `Cc1cc(Nc2ncnc3ccc(-c4ccc(CNCCS(C)(=O)=O)o4)cc23)ccc1Oc1ccn2ncnc2c1` had a Pct of control of 24.2%. For the compound `COc1ccc(C2=NC(c3ccc(Cl)cc3)C(c3ccc(Cl)cc3)N2C(=O)N2CCNC(=O)C2)c(OC(C)C)c1` (centres unmarked) [S8065], the Pct of control stood at 100%. Then `Nc1cccc(-c2cc3c(Oc4cccc(O)c4)ncnc3[nH]2)c1`, with 90.3%. Then `CC1OC(Oc2c(-c3cc(O)c(O)c(O)c3)oc3cc(O)cc(O)c3c2=O)C(O)C(O)C1O` (centres unmarked), with 74%; and `COc1ccccc1N1CCN(CCN(C(=O)C2CCCCC2)c2ccccn2)CC1.O=C(O)C=CC(=O)O`, with 97.5%. `Cc1cc2c(cc1S(N)(=O)=O)S(=O)(=O)CCC2`: the Pct of control was 94.1%. With `O=C(O)C=CC(=O)O.c1ccc2nc(N3CCNCC3)ccc2c1`, the Pct of control was found to be 98.6%. The compound `COc1ccc(-c2cnc3c(-c4cccc5ncccc45)cnn3c2)cc1` returned a Pct of control of 23.2%. In turn, `CC1(C)CCC2=C(O1)c1ccccc1C(=O)C2=O` had a Pct of control of 102%. For `Cc1ccccc1-n1c(Cn2ncc3c(N)ncnc32)nc2cccc(C)c2c1=O`, the Pct of control is given as 93.1%. The compound `CC(=CC(=O)Nc1ccccc1C(=O)O)c1ccc2ccccc2c1` displayed a Pct of control of 105%.

`Nc1nccc(Oc2ccc(NC(=O)c3c[nH]cc(-c4ccc(F)cc4)c3=O)cc2F)c1Cl` had a Pct of control of 73.2%. In turn, `CC(=O)Nc1nc2c(Oc3cc(-c4ccc(C(F)(F)F)cc4)ncn3)cccc2s1` showed a Pct of control of 108%. Then `Cn1cc(-c2ccc3ncc(Cc4ccc5ncccc5c4)n3n2)cn1`, with 93.2%; and `N#Cc1c(O)c2c(-c3ccc(-c4ccccc4O)cc3)csc2[nH]c1=O`, with 94.7%; and `COc1cc2c(cc1-c1c(C)noc1C)ncc1[nH]c(=O)n(C(C)c3ccccn3)c12` (centres unmarked), with 53.6%. Regarding `O=c1c(-c2ccc(O)cc2)coc2cc(O)cc(O)c12`, the Pct of control was 102%.

On to `CC(C)Oc1ccc(-c2cnc3c(-c4ccnc5ccccc45)cnn3c2)cc1`, for which the Pct of control amounted to 89.1%. Then `CCOc1ccc(NC(C)=O)cc1`, with 97.7%; and `O=C1c2c(O)cccc2C(C2OC(CO)C(O)C(O)C2O)c2cc(CO)cc(O)c21` (centres unmarked), with 92%. `N#CC(c1ccc(Cl)cc1)c1c(Cl)cc(-n2ncc(=O)[nH]c2=O)cc1Cl` (centres unmarked) yielded a Pct of control of 72%. The figure for `CCCCCCCCCCCC1=C(O)C(=O)C=C(O)C1=O` is 42%; for `CC(=O)OC1(C(C)=O)CCC2C3C=C(C)C4=CC(=O)CCC4(C)C3CCC21C` (centres unmarked) it is 106%; for `COc1cc2nccc(Oc3ccc(NC(=O)C4(C(=O)Nc5ccc(F)cc5)CC4)cc3)c2cc1OC.O=C(O)CC(O)C(=O)O` it is 72.9%. Then `CC(C)c1ccccc1Cc1cc(C(=O)Nc2ccc(S(=O)(=O)c3ccccc3C(C)(C)C)cc2)c(O)c(O)c1O`, with 33.3%; and `Cc1ccc(-n2sc(=O)n(Cc3ccc(F)cc3)c2=O)cc1`, with 114%; and `CNCc1ccc(C)c(NC(=O)c2ccc(Nc3nc(-c4ccccc4)c4ccccc4n3)cc2)c1`, with 120%.

`Nc1ccc(-c2ccc3ncc4ccc(=O)n(-c5cccc(C(F)(F)F)c5)c4c3c2)cn1` registered a Pct of control of 87.9%. `O=c1c(O)c(-c2cc(O)c(O)c(O)c2)oc2cc(O)cc(O)c12` had a Pct of control of 43.2%.

For the compound `O.O=c1c(O)c(-c2ccc(O)cc2O)oc2cc(O)cc(O)c12`, the Pct of control is 27%. The figure for `N#CC(=Cc1ccc(O)c(O)c1)C(=O)NCc1ccccc1` is 95.3%. As for `CCOC(=O)c1ccc(N2NC(=O)C(=Cc3ccc([N+](=O)[O-])o3)C2=O)cc1`, the Pct of control was found to be 34.2%. The figure for `Cc1c(Cl)cccc1Nc1ccccc1C(=O)O` is 99.2%; for `COC(=O)Nc1nc2ccc(C(=O)c3cccs3)cc2[nH]1` it is 97.5%. Then `COC(=O)C1=C(C)NC(C)=C(C(=O)OCCN2CCN(C(c3ccccc3)c3ccccc3)CC2)C1c1cccc([N+](=O)[O-])c1` (centres unmarked), with 121%; and `O=C1O[C@H]([C@@H](O)CO)C(O)=C1O`, with 100%; and `O=C(O)CC1CC(c2ccccc2)=NO1` (centres unmarked), with 86.5%. In the case of `CC(=O)Oc1cc2c(s1)CCN(C(C(=O)C1CC1)c1ccccc1F)C2` (centres unmarked), the Pct of control was determined as 87.9%. For `CN1C(C(=O)Nc2ccccn2)=C(O)c2sc(Cl)cc2S1(=O)=O`, the Pct of control is recorded as 94.2%. The figure for `C=C(c1ccc(C(=O)O)cc1)c1cc2c(cc1C)C(C)(C)CCC2(C)C` is 25.7%; for `NNC(=O)c1ccncc1` it is 86.5%; for `O=C1C(Cl)=C(N2CCOCC2)C(=O)N1c1ccc(Cl)c(Cl)c1` it is 35.9%. Compound `CN(C)C1C(=O)C(C(N)=O)=C(O)C2(O)C(=O)C3=C(O)c4c(O)cccc4C(C)(O)C3C(O)C12.O.O` (centres unmarked) registered a Pct of control of 48.8%.

In the case of `NS(=O)(=O)C#Cc1ccccc1`, the Pct of control is on record as 97.5%. The figure for `COc1ccc(C2CC(=O)c3c(O)cc(O)cc3O2)cc1O` (centres unmarked) is 90.9%; for `O=C(Nc1ccncc1)c1cc([N+](=O)[O-])ccc1Cl` it is 103%; for `O=S(=O)(CC1CS1)c1ccc(Oc2ccccc2)cc1` (centres unmarked) it is 95%.

`CCc1oc2ccccc2c1C(=O)c1cc(Br)c(O)c(Br)c1` showed a Pct of control of 103%.

The compound `CN(C)c1ccc(C(=O)NCCCCCCC(=O)NO)cc1` returned a Pct of control of 96.2%. Turning to `COC(=O)C1=CO[C@@H](O[C@@H]2O[C@H](CO)[C@@H](O)[C@H](O)[C@H]2O)[C@@H]2C(CO)=CC[C@H]12`, the Pct of control turned out to be 90.4%. Then `Cc1cc(NC(=O)Nc2ccc(N(C)C)cc2)c2cc(F)cc(F)c2n1`, with 89.3%. `O=C(CCCCCCC(=O)Nc1ccccc1)NO`: the Pct of control worked out at 102%. Then `CCCCCOc1ccc(-c2ccc(-c3ccc(C(=O)NC4CC(O)C(O)NC(=O)C5C(O)C(C)CN5C(=O)C(C(C)O)NC(=O)C(C(O)C(O)c5ccc(O)cc5)NC(=O)C5CC(O)CN5C(=O)C(C(C)O)NC4=O)cc3)cc2)cc1` (stereo not drawn) ({pTerphenylCO(4''-OnC5H11)}-[ξOrn(4,5-diOH)]T[Hyp][ξhTyr(βξ-OH,γξ-OH)]T[ξPro(3ξ-OH,4ξ-Me)]; lactam 1-C; configuration not given here), with 11.4%. The figure for `O=C1NC(=O)C(=Cc2ccc3nccc(-c4ccncc4)c3c2)S1` is 126%.

`CC1CCc2c(N3CCC(O)CC3)c(F)cc3c(=O)c(C(=O)O)cn1c23` (centres unmarked): the Pct of control came to 90.3%.

In the case of `Cc1ccc(Cl)cc1N(CC(=O)Nc1c(F)cccc1F)S(C)(=O)=O`, the Pct of control was 91.8%. Compound `CC(C)CCN1c2nc(Nc3cc(F)c(O)c(F)c3)ncc2N(C)C(=O)C1C` (centres unmarked) came in with a Pct of control of 86.7%.

Compound `CN(c1ncccc1CNc1nc(Nc2ccc3c(c2)CC(=O)N3)ncc1C(F)(F)F)S(C)(=O)=O` showed a Pct of control of 106%. Regarding `O.O.O=c1c(O)c(-c2ccc(O)c(O)c2)oc2cc(O)cc(O)c12`, the Pct of control stood at 73.1%. The compound `Cl.OC(CCN1CCCCC1)(c1ccccc1)C1CC2C=CC1C2` (centres unmarked) registered a Pct of control of 117%. In the case of `CC(=O)Nc1cccc(-n2c(=O)n(C3CC3)c(=O)c3c(Nc4ccc(I)cc4F)n(C)c(=O)c(C)c32)c1`, the Pct of control was determined as 93.7%. `O=c1c(O)c(-c2ccc(O)c(O)c2)oc2cc(O)cc(O)c12` displayed a Pct of control of 68%. Then `Cc1cc(O)c2c(c1)C(=O)c1cccc(O)c1C2=O`, with 94%.
